Structures are written as SMILES. Calls of active or inactive are those of the source. The call rests on the fitted dose curve; in most records, active means well fitted curve in the direction sought with a large enough effect in the repeat runs; inconclusive means weak or mixed curves; inactive means flat fitted curve, though single readings scatter.

This assay is described as follows: qHTS assay to test for compound auto fluorescence at 460 nm (blue) in HepG2 cell free culture (AID 720685). To be noted: Cell-free culture medium, blue autofluorescence 405/460 nm; series mostly up to 91.3 µM. The text has this:
U.S. Tox21 Program National Center for Advancing Translational Sciences [NCATS] NIH Chemical Genomics Center [NCGC] U.S. Environmental Protection Agency [EPA] National Institutes of Environmental Health Sciences [NIEHS] National Toxicology Program [NTP] U.S. Food and Drug Administration [FDA] Tox21 Assay Overview: Compound auto fluorescence often interferes with screening of the compound library against various biological targets and signaling pathways. Some of these compounds may have fluorophoric properties. Such properties may interfere with the assay outputs resulting in false positives and/or negatives. To decrease such complications and ensure the compound activities are relevant in terms of biological response, the Tox21 10K compound library was screened for auto fluorescence. From the fluorophores used as reporter signals in our screening assays, the auto fluorescence equivalencies of compounds against three fluorophores have been evaluated: Triamterene, Fluorescein and Rose Bengal sodium for blue, green and red fluorescence, respectively. The fluorescence intensities were measured using Excitation/Emission wavelengths at 405/460nm, 485/535nm and 540/590nm for blue, green and red labels, respectively. This assay includes the blue fluorescence data.
Tox21 Assay Protocol Summary: 5 uL of culture medium (MEM containing 10% FBS) per well was dispensed into black wall/clear bottom 1536-well plates using a Multidrop Combi Dispenser (ThermoFisher Scientific, Waltham, MA). After 23 nL compound or DMSO vehicle was transferred into assay plate by a pintool work station (Kalypsys, San Diego, CA), fluorescence intensities in the assay plates were measured by an Envision (PerkinElmer, Shelton, CT) plate reader using three labels for measuring blue, green and red fluorescence at […] 460, 535 and 590nm respectively.
Turning to `N[C@@H](Cc1cc(I)c(Oc2cc(I)c(O)c(I)c2)c(I)c1)C(=O)O`, the outcome was inactive.

As for `O=c1[nH]c(=O)n([C@H]2CCCO2)cc1F`, the molecule was called inactive.

For `O=C(O)c1ccc(C(=O)O)cc1`, the molecule was classed as inactive.

Regarding `Nc1cc([N+](=O)[O-])ccc1O`, the molecule was called inactive.

Regarding `Cc1cc(C)c(C)cc1C`, the outcome was inactive.

For `CC(c1cc2ccccc2s1)N(O)C(N)=O` (stereo not given), the outcome was inactive.

Take `CCCCCCCCCCCCOCCO`: the molecule was classed as inactive.

For `CCCCCCOCCO`, the molecule was classed as inactive.

Consider `CC(=O)c1ccccc1`, for which the molecule was classed as inactive.

As for `C=CCNC(N)=S`, the molecule was classed as inactive.

Turning to `CCC(O)OC(O)CC` (stereo not given), the result was inactive.

For `CCCC(C)=O`, the outcome was inactive.

In the case of `O=C(O)c1cc(C(=O)O)cc(S(=O)(=O)O)c1`, the result was inactive.

On to `CC(C)(N)CO`, for which the call was inactive.

Turning to `OCc1cccnc1`, the outcome was inactive.

For the molecule `CC(C)(C)[C@@H](O)[C@@H](Cc1ccc(Cl)cc1)n1cncn1`, the molecule was called inactive.

Take `CC(C)CC(=O)CC(C)C`: the call was inactive.

In the case of `CCCCCCCC(=O)OC`, the molecule was called inactive.

For `CCCCC(CC)COC(=O)CS` (stereo not given), the call was inactive.

As to `CC(=O)OCC(=O)[C@@]12N=C(C)O[C@@H]1C[C@H]1[C@@H]3CCC4=CC(=O)C=C[C@]4(C)[C@H]3[C@@H](O)C[C@@]12C`, the call was inactive.

`CC1CCC(C(C)C)C(O)C1` (stereo not given): the result was inactive.

Regarding `Oc1cccc2ccccc12`, the molecule was called inactive.

Take `C=CCOC(=O)c1ccccc1C(=O)OCC=C`: the molecule was classed as inactive.

In the case of `ON=C1CCCCC1`, the result was inactive.

Turning to `O=C(CC(C(=O)OC1CCCCC1)S(=O)(=O)O)OC1CCCCC1` (stereo not given), the call was inactive.

For the molecule `c1c[nH]cn1`, the molecule was classed as inactive.

Regarding `COc1ccc(NC(C)=O)cc1N`, the molecule was called inactive.

Take `CCCCCCCCCC`: the molecule was called inactive.

Take `OCC(CO)(CBr)CBr`: the molecule was called inactive.

On to `CC(=O)Nc1cccc(O)c1`, for which the molecule was classed as inactive.

On to `Cc1ccc(S(N)(=O)=O)cc1`, for which the molecule was classed as inactive.

Regarding `Fc1ccc(Br)cc1`, the molecule was classed as inactive.

In the case of `CC(=O)Nc1ccccc1`, the molecule was classed as inactive.

For `CCCCOC(=O)COc1ccc(Cl)cc1Cl`, the result was inactive.

`CCC(O)OCCCOC` (stereo not given): the molecule was called inactive.

On to `c1ccc2c(c1)ccc1ccccc12`, for which the call was inactive.

For `CC1=CCC2CC1C2(C)C` (stereo not given), the molecule was called inactive.

As to `NNc1nncc2ccccc12`, the outcome was inactive.

Take `C[C@H]1C[C@@H]2[C@H]([C@@H](O)C[C@@]3(C)[C@H]2CC[C@]3(O)C(=O)CO)[C@@]2(C)C=CC(=O)C=C12`: the result was inactive.

As for `CC(=O)CC(=O)Nc1ccccc1C`, the call was inactive.

The values above are taken from PubChem BioAssay (Tox21).
